Experimental data as given in publication PMC4336329 (PLoS ONE, 2015).
Out of some 310,000 compounds screened, about 14,000 (4.5%) showed an effect of 50% or more. The effect is printed as a negative number. Shown is part of a subset that was picked to be rich in strong results.

biological target: human ether-à-go-go-related gene (hERG) potassium channel (human, UniProt Q12809); experiment: primary screen, population patch clamp on CHO cells stably expressing hERG; higher = less effect of the substance
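Also: peak tail current of the secondary pulse compared with the same well before compound.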

human ether-à-go-go-related gene (hERG) potassium channel, sequence (Q12809 whole entry, looked up): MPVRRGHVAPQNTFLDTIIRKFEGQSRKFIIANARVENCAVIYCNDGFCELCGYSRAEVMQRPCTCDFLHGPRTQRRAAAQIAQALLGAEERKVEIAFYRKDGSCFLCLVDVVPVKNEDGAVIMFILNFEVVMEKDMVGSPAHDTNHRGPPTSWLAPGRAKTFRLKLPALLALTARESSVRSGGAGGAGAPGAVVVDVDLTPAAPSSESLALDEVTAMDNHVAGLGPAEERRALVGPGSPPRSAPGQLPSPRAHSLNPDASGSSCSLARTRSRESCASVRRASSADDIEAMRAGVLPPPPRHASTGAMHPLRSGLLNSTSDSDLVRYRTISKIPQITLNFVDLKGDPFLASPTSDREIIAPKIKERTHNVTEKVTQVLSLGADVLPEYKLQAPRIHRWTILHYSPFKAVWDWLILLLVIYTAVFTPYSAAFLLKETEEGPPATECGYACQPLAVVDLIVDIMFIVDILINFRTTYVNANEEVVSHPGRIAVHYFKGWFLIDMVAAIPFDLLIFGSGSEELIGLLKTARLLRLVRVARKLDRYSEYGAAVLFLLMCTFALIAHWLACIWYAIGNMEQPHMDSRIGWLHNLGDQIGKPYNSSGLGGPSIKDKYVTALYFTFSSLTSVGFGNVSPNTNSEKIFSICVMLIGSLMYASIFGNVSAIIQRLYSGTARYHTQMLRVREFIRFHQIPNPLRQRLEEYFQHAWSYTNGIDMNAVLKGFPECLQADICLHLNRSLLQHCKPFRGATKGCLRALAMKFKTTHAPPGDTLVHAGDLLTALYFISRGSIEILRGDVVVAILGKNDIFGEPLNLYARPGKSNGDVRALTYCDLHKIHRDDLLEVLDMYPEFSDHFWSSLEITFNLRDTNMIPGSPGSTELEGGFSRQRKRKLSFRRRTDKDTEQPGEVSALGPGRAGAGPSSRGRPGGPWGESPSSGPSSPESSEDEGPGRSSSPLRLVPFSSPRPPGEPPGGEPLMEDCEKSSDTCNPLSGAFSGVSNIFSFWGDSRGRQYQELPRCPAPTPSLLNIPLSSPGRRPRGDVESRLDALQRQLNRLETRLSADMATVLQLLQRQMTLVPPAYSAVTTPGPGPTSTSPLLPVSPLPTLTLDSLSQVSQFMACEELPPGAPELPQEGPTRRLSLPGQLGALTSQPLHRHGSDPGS

Structure (SMILES)	hERG current change (%, negative = inhibition) at 10uM
Cc1noc(/C=C/c2ccccc2F)c1S(=O)(=O)N1CCC(C(=O)N2CCN(C)CC2)CC1	-19.5%
CC(=O)c1c(C)nc2ccccc2c1N	-10.1%
CCCC1=NN(C(=O)Cc2ccc(OC)c(OC)c2)C(O)(C(F)(F)F)C1 (stereo not shown)	0.733%
COc1ccc(N2CC(C(=O)Nc3ccc4c(c3)OCCO4)CC2=O)cc1 (stereo not shown)	4.94%
CN1CC(=O)NC1=NC(=O)C12CC3CC(CC(C3)C1)C2	-8.73%
COc1cc(-c2nc(CN3CCCCC3CCNC(C)=O)c(C)o2)ccc1F (stereo not shown)	-66.6%
CCOC(=O)C1CCN(C(=O)Nc2ccc3oc(C)nc3c2)CC1	7.35%
O=c1[nH]ncc2c3ccccc3n(Cc3ccccc3)c12	15.8%
CCCc1nnc(NC(=O)CCC(=O)NCc2ccccc2OC)s1	21.4%
CC(C)c1ccccc1OCCCN1CCCC1.O=C(O)C(=O)O	-33.1%
Cc1ccc(OCCNC(=O)c2cccc(S(=O)(=O)N3CCN(C)CC3)c2)cc1	-16.6%
CN(C)CCCN(C(=O)c1ccc2c(c1)CCCC2)c1nc2ccc(Cl)cc2s1.Cl	-43.8%
Fc1ccccc1CNc1ccc(Cl)c(Cl)c1	9.9%
COc1cc(C)cc2oc(=O)c(CC(=O)N3CCN(C(=O)C4COc5ccccc5O4)CC3)c(C)c12 (stereo not shown)	-53.9%
COc1ccc2oc(C(=O)CCC(=O)O)c(N)c2c1	4.93%
CCOC(=O)c1sc(=S)n(-c2ccc(OC)cc2)c1N	15.2%
Brc1ccc(OCCN2CCOCC2)cc1	4.54%
COc1cc(OC)cc(C(=O)OCC(=O)NCCCc2ccccc2)c1	12.2%
CCn1nc(C)c(Br)c1C(=O)Sc1ccccc1Cl	21.2%
COc1cc(SC)ccc1C(=O)N1CCN(c2ccccc2F)CC1	-33.8%
CCc1ccc(NCc2ccc(OC)c(Cn3ccnc3)c2)cc1	-10.5%
Cc1ccc(OCC(=O)N2CCC(Cc3ccccc3)CC2)c([N+](=O)[O-])n1	-67.7%
c1ccc(Cc2noc(CN3CCCN(C4Cc5ccccc5C4)CC3)n2)cc1	-80%
CC(C)c1ccc(N(C(=O)c2ccco2)C(C(=O)NC2CCCC2)c2cccnc2)cc1 (stereo not shown)	-25.3%
CCN(CC)c1ccc(/C=C/c2ccc3ccc(OC)cc3[n+]2CC)cc1.[I-]	-82%
COCCN(CCOC)S(=O)(=O)c1ccc(C(=O)Nc2ccncc2)cc1	-11.6%

Structure (SMILES)	hERG current change (%, negative = inhibition) at 10uM
OCCNc1nc2ccccc2[nH]1	12.8%
Cc1oc(-c2ccccc2F)nc1CS(=O)(=O)CC(=O)NCc1ccccc1Cl	-17.9%
COc1ccc(CN2C[C@H](Cc3ccccc3)[C@@H](CC(=O)Nc3ccccc3)C2=O)cc1	-10.5%
O=C(c1ccco1)N1CCN(C(=O)c2cc3c(s2)-c2ccccc2OC3)CC1	-63.9%
O=C(Oc1ccc([N+](=O)[O-])cc1)N1CCC(N2CCCCC2)CC1	-65.4%
COc1ccccc1NC(=O)C1=C(C)Nc2nnnn2C1c1cc(Br)ccc1OC (stereo not shown)	-0.22%
COCC(C)N1CCC(Oc2ccc(C(=O)NCc3ccccn3)cc2)CC1 (stereo not shown)	13.1%
CCOCCCN(C(=O)c1snc(C(N)=O)c1N)C(C(=O)NC(C)(C)C)c1ccc(Cl)cc1 (stereo not shown)	-33.1%
CC(=O)c1ccc(OCC(O)CN2CC(C)OC(C)C2)cc1.Cl (stereo not shown)	8.19%
NS(=O)(=O)c1ccc(NC(=O)c2ccc3c(c2)OCO3)cc1	11.3%
CC1CSc2nnc(CCc3ccccc3)n21 (stereo not shown)	8.26%
COc1ccc(C(CC(=O)N2CCOCC2)c2c(OC)cc(OC)c3ccc(=O)oc23)cc1 (stereo not shown)	-3.96%
Cc1sc(NC(=S)NC(=O)c2ccccc2)c(C#N)c1C	0.195%
Cc1ccccc1C(=O)Nc1ccnn1C1CCN(C2CCSCC2)CC1	-49.5%
CC(C)N(Cc1ccccc1)C(=S)Nc1ccc(OC(F)F)cc1	-56.7%
COc1ccccc1Nc1nc(N)nc(CN(C)C2CCCCC2)n1	-35.8%
N#Cc1ccsc1NC(=O)c1ccc(Cl)c([N+](=O)[O-])c1	21%
CCN1CCN(c2ccc(S(=O)(=O)N3CCCCC3)cc2NC(=O)c2ccccc2)CC1	-46%
COc1ccc(-c2cc(=Nc3ccc(C(=O)O)cc3)c3cc(C)ccc3o2)cc1	12.7%
CS(=O)(=O)c1ccc(C(=O)OCC(=O)NC2CCS(=O)(=O)C2)cc1[N+](=O)[O-] (stereo not shown)	10.3%
O=C(O)C(=O)O.OCc1ccccc1OCCCN1CCC(Cc2ccccc2)CC1	-75%
COc1ccc(N(CC(=O)Nc2cc(Cl)ccc2OC)C2=NC3CS(=O)(=O)CC3S2)cc1 (stereo not shown)	-7.35%
Cc1ccc(CNC(=O)C2CCCC2)cc1	8.93%
CCN(CC)CCn1c2c(c(SCC(=O)Nc3ccc(C)c(F)c3)nc1=O)CCCC2	-70.1%
COc1ccc(-c2nnc(SCc3nnc(-c4ccccc4)o3)n2C)cc1OC	-54.3%
CCn1c(CSc2ncn[nH]2)nc2cc(C(=O)O)ccc21	-4.97%
